Cycloheximide cs = counter-screen for Shiga toxin inhibitors: cycloheximide protein synthesis inhibition. cell reporter, cycloheximide protein synthesis inhibition counterscreen. AID 2314. max response, %. hit rate 12% among 300,000; in the data active = max response mostly above about 13%, no sharp cut-off; inactive = mostly below about 14%; also: read at 38.3 µM for the half of the compounds with a filed dose
Pf growth 96h = inhibits malaria parasite growth, 96 h; P. falciparum luciferase reporter growth, 96 h; Potency, µM (doses to about 28.7 µM), actives largely listed as inhibitors; hit rate 6.9% among 320,000
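Two parasite generations (96 h, 37 C, 5% CO2) of compound exposure in infected erythrocytes (0.05% parasitemia, 2% hematocrit). Luciferase-reporter P. falciparum; decreased luminescence indicates inhibited growth, aimed at apicoplast-acting delayed death.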
Pf growth 48h = P. falciparum growth inhibition at 48 hours (one generation); P. falciparum luciferase growth in erythrocytes, 48 h; Potency, µM (titrated, usually from 28.7 µM), usual class: inhibitors; hit rate 5.9% among 310,000
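A one-generation exposure of luciferase-tagged malaria parasites in RPMI 1640/Albumax erythrocyte culture, 37 C and 5% CO2. Inhibition is inferred from decreased luminescence after adding detection reagent.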
HCV inh = blocks hepatitis C virus; hit rate 3.4% among 340,000; Potency, µM (highest dose often 41.8 µM), hits mostly inhibitors; Huh7.5.1 HCVcc-Cre infection, luciferase reporter, 44 h; AID 651820
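Compounds are dispensed onto cells plated 4 h earlier at 1,000 per well, with HCVcc-Cre virus (about 0.5 moi) added next. Following 44 h of culture, luminescent signal is measured for 15 sec after 15 min with substrate at room temperature.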
AMA1-RON2 inh = inhibitors of Plasmodium falciparum AMA1-RON2 interaction | hit rate 0.2% among 360,000 | AlphaScreen AMA1-biotinylated RON2 peptide binding | Potency, µM (titrated, usually from 58.2 µM), hits mostly inhibitors; also: nearly all actives have a fitted effect of over 45% in size
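AMA1 (3D7) with his tag at 25 nM final met compounds first, then biotinylated RON2 peptide at 25 nM; detection used donor plus acceptor beads, 10 µg/mL apiece, read by AlphaScreen after 30 min at room temperature.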
Shiga toxin inh = Shiga toxin inhibition; Vero cells, Shiga toxin protein synthesis inhibition reporter; inhibition, % at 38.7 µM; hit rate 9.2% among 290,000; in the data active = inhibition mostly above about 28%, no sharp cut-off; inactive = mostly below about 43%
A number is an active result; . = inactive; ? = inconclusive; / = no result given; [ ] = remark or other dose. This is a sample that favours compounds with a hit; in the whole collection about 21% have one here. Unless noted, calls follow the shape of the dose curve; as a rule, active = well fitted curve in the direction sought with a large enough effect; inconclusive = small, poorly fitted or top-dose-only effect, or another doubt; inactive = no such curve, though single readings can be large; an effect the other way counts as inactive or inconclusive.

SMILES | Cycloheximide cs | Pf growth 96h | Pf growth 48h | HCV inh | AMA1-RON2 inh | Shiga toxin inh
CC(=O)N1N=C(c2ccc([N+](=O)[O-])cc2)CC1c1ccccc1Cl (configuration not stated) | . | . | ? | . | . | .
CC(C)(C)c1cc[n+](/C(C(=S)Nc2ccccc2F)=C(/[O-])c2ccc3c(c2)OCCO3)cc1 | 23 | ? | ? | . | . | .
COCCC(=O)N1CCC(Oc2ccc(C(=O)N3C[C@H]4CC[C@H]3C4)cc2)CC1 | . | . | . | . | . | .
CCO[C@@H]1OC(C(=O)N2CCN(Cc3ccc4c(c3)OCO4)CC2)=C[C@H](c2ccc(C(F)(F)F)cc2)[C@H]1CCCO | . | 2.3µM | 1.5µM | ? | . | .
CCCCN1C(=O)NC(=O)C2(Cc3c(nc4ccccn4c3=O)N3CCc4ccccc4C32)C1=O (configuration not stated) | . | . | ? | . | . | .
CC(=O)Nc1cc2c3c(c1)CC(=O)N3CCC2 | . | . | . | . | . | .
O=C(NCc1ccccc1)C(c1ccc(Cl)cc1)N(C(=O)c1csnn1)C1CC1 (configuration not stated) | . | ? | . | . | . | .
CCC(NC(=O)CCCc1ccccc1)c1ccccc1 (configuration not stated) | . | ? | . | . | . | .
N/C(=N\C(=S)Nc1ccc2c(c1)OCO2)c1ccccc1 | / | / | / | / | . | /
O=C(N/N=C/c1cc([N+](=O)[O-])ccc1O)Nc1ccccc1 | . | . | ? | . | . | .
COc1ccc(C)cc1NC(=O)C1CCCN1C(=O)OCc1ccccc1 (configuration not stated) | . | ? | 10µM | . | . | .
Cc1ccc(C(O)c2ncc(-c3ccc(Cl)cc3)[nH]2)cc1 (configuration not stated) | / | / | / | / | . | /
CC1OC(CCc2cccc(Cl)c2)Cc2[nH][nH]c(=O)c21 (configuration not stated) | / | / | / | / | . | /
COc1cccc(C(=O)Nc2cc(C)nn2-c2ccccc2)c1OC | . | ? | ? | . | . | .
C[C@H](CO)N1C[C@H](C)[C@@H](CN(C)Cc2ccc3c(c2)OCO3)Oc2ccc(NS(C)(=O)=O)cc2C1=O | / | / | / | . | . | /
CCNC(=O)COc1ccc2ccccc2c1 | 71 | . | . | . | . | 58
CS/C(=N\S(=O)(=O)c1cccs1)Nc1ccc(Br)cc1F | . | . | . | . | . | .
CN(C(=O)c1ccccn1)c1nnc(-c2cnccn2)s1 | 40 | / | . | . | . | .
O=C1Nc2cc(Br)ccc2C1(O)c1ccccc1O (configuration not stated) | . | ? | ? | . | . | .
COc1ccc(C2CC(c3ccc(Br)cc3)=NN2C(=O)CCC(=O)O)cc1OC (configuration not stated) | . | . | . | . | . | .
Cc1nc(N2CCN(Cc3ccc4c(c3)OCO4)CC2)c2cc(-c3ccccc3)sc2n1 | . | ? | 11.7µM | ? | ? | .
COC(=O)C[C@@H]1C=C[C@H](NC(=O)Nc2cc(F)ccc2F)[C@@H](CO)O1 | / | / | / | / | . | /
O=C(C[n+]1cccc2ccccc21)c1ccc(Br)cc1 | . | ? | ? | ? | . | .
COc1ccc(NC(=O)CN2C(=O)COc3ccccc32)cc1OC | . | . | ? | . | . | /
Cc1ncsc1CCC(=O)N1CCCC(C(=O)c2ccc3c(c2)OCO3)C1 (configuration not stated) | 22.7 | . | . | . | . | .
SMILES | Cycloheximide cs | Pf growth 96h | Pf growth 48h | HCV inh | AMA1-RON2 inh | Shiga toxin inh
Cc1onc(-c2ccccc2)c1CNS(=O)(=O)c1ccccc1[N+](=O)[O-] | . | ? | . | . | . | .
CCOc1ccc(/C=C/c2nc(C#N)c(NCCCN(C)C)o2)cc1 | . | . | ? | . | . | .
COc1ccc(OCc2nnc(SCC(=O)N3C(C)CCCC3C)o2)cc1 (configuration not stated) | . | ? | ? | . | . | .
Cc1ccc(S(=O)(=O)N2CCN(C(=O)COC(=O)c3ccc(Cl)c(S(N)(=O)=O)c3)CC2)c(C)c1 | / | / | / | . | .[11.6 µM] | /
Cc1cc(N2CCN(C)CC2)nc2ccc(NC(=S)NCc3cccs3)cc12 | . | . | ? | 10µM | . | .
COc1ccccc1/C=C/C(=O)NNC(=O)c1cccs1 | 26.3 | . | . | . | . | 70.9
Cc1ccc(CN(C)C(=O)c2ccccc2NC(=O)c2ccccc2)o1 | / | ? | ? | . | . | /
COc1ccc(NC(=O)c2cc(C)n(Cc3cccs3)c2C)cc1 | 62.1 | . | . | ? | . | 82.1
CC(C)NC(=O)C1CCN(S(=O)(=O)c2ccc(N3CCCC3=O)cc2)CC1 | . | ? | . | . | . | .
CCN1CCN(Cc2c(O)ccc3c2O/C(=C\C=C\c2ccccc2)C3=O)CC1 | 33 | ? | 1.7µM | ? | . | .
Cc1nc(-c2cccc(NC(=O)c3cccc(S(=O)(=O)N4CCCC4)c3)c2)cs1 | / | ? | 12µM | 10µM | . | /
NC(=O)c1cc(N2C(=O)C=CC2=O)ccc1Cl | . | . | 2.3µM | / | . | .
CCCOc1ccc(/C=C/c2c([N+](=O)[O-])c(=O)n(C)c(=O)n2C)cc1 | . | . | . | . | . | .
O=S(=O)(Nc1cccc2ncccc12)c1cccs1 | 29 | ? | ? | ? | ? | .
O=C(CCC(=O)N1CCOc2ccccc21)NCCc1ccccc1 | 8.3 | 15µM | . | . | . | .
CCCCN1CC(COC)Oc2cccc(F)c2S1(=O)=O (configuration not stated) | / | / | / | . | . | /
Cc1ccc(C)c(OCC(=O)N/N=C/c2c(C)nn(-c3ccccc3)c2Cl)c1C | . | . | . | ? | . | .
Cc1ccc(N2CC(C(=O)Nc3cccc(S(=O)(=O)N4CCOCC4)c3)CC2=O)cc1 (configuration not stated) | / | / | / | / | . | /
CCOC(=O)c1c(C)[nH]c(C)c1C(=O)COC(=O)c1ccc(Cl)c(S(=O)(=O)NCc2ccccc2)c1 | . | ? | / | 7.08µM | . | .
CCOc1cc(/C=N/NS(=O)(=O)c2ccc(OC)cc2)ccc1OCCN1CCOCC1 | . | 5.2µM | . | . | . | .
NC(=O)c1ccccc1NC(=O)Nc1ccc(F)c(Cl)c1 | 42.1 | ? | . | . | . | 55.8
CC(=O)Oc1ccc(C(=O)Nc2ccc3c(c2)OCCO3)cc1 | 26 | ? | . | . | . | /
CC(C)c1ccc(NC(=O)C2CCCCN2S(=O)(=O)c2ccccc2)cc1 (configuration not stated) | / | ? | ? | 22µM | . | /
Cc1oc(-c2ccc(Cl)cc2)nc1CS(=O)CC(=O)NCCCN1CCOCC1 (configuration not stated) | . | ? | . | . | . | .
Cc1cc(-c2c(C)[nH]n(-c3ccc(Cl)cc3)c2=O)n[nH]1 | 26.6 | ? | ? | ? | . | .
CCCC(=O)NC(c1ccc(N(C)C)cc1)c1c(O)ccc2ccccc12 (configuration not stated) | . | 11.7µM | ? | . | ? | .
Cc1csc(NC(=O)CSc2nc(C)cs2)n1 | 17 | / | . | . | . | .

Screens from PubChem BioAssay.
